# According to PubChem BioAssay (NCATS):
# Several values for one entry are separate records, joined by “and”; a condition that tells them apart may be missing. Equal entries are not always repeated. Records with an inconclusive call do not appear. A call without a number means that no potency is given here. Activity calls are given as the source filed them. Unless noted, calls come from the whole dose curve.
# What was measured:
# [1] = target: Bile acid receptor (Homo sapiens) (UniProt Q96RI1); assay: qHTS assay for small molecule antagonists of farnesoid X receptor signaling (AID 588526)
# Sequence of Bile acid receptor (Homo sapiens) (Q96RI1 whole entry, looked up): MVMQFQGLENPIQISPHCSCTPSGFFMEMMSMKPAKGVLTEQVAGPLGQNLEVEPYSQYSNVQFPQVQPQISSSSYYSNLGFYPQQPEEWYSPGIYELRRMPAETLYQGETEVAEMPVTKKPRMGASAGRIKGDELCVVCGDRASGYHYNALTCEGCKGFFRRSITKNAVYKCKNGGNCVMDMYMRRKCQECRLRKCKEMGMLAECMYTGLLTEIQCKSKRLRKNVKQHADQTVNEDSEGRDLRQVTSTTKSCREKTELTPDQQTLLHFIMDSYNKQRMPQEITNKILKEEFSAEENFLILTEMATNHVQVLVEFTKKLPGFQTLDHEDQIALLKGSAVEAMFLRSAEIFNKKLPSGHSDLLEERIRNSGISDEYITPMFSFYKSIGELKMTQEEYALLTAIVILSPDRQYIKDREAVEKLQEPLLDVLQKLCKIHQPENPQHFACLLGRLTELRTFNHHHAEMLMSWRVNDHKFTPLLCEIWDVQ
# Method in brief: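 Beta-lactamase reporter antagonist mode: HEK293T FXR-UAS-bla cells, titrated compound, CDCA stimulation, 16 h 37 C, CCF4 dye 2 h RT. Data normalized to CDCA 50 uM and DMSO; Hill-fit IC50.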
# [2] = target: Bile acid receptor (Homo sapiens) (UniProt Q96RI1); assay: qHTS assay for small molecule agonists of farnesoid X receptor signaling (AID 588527); details: HEK293T FXR-UAS-bla, beta-lactamase ratio, 16 h; activation: stronger effect = higher value; note: series mostly up to about 77 µM
# Method in brief: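 Read-out: beta-lactamase reporter fluorescence with CCF4 substrate in GeneBLAzer FXR-UAS-bla HEK293T cells, after 16 h compound exposure at 37 C. Response scaled between DMSO basal (0%) and chenodeoxycholic acid at 100 uM (100%).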
# [3] = target: Glucocorticoid receptor (Homo sapiens) (UniProt P04150); assay: qHTS assay for small molecule antagonists of glucocorticoid receptor signaling (AID 588533; active = well fitted inhibition curve with a large enough effect in the signal ratio, with a control signal flat, not every such curve was filed as active; the % refers to the signal ratio;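 note: cells stimulated with 2 nM dexamethasone as agonist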)
# Sequence of Glucocorticoid receptor (Homo sapiens) (P04150 whole entry, looked up): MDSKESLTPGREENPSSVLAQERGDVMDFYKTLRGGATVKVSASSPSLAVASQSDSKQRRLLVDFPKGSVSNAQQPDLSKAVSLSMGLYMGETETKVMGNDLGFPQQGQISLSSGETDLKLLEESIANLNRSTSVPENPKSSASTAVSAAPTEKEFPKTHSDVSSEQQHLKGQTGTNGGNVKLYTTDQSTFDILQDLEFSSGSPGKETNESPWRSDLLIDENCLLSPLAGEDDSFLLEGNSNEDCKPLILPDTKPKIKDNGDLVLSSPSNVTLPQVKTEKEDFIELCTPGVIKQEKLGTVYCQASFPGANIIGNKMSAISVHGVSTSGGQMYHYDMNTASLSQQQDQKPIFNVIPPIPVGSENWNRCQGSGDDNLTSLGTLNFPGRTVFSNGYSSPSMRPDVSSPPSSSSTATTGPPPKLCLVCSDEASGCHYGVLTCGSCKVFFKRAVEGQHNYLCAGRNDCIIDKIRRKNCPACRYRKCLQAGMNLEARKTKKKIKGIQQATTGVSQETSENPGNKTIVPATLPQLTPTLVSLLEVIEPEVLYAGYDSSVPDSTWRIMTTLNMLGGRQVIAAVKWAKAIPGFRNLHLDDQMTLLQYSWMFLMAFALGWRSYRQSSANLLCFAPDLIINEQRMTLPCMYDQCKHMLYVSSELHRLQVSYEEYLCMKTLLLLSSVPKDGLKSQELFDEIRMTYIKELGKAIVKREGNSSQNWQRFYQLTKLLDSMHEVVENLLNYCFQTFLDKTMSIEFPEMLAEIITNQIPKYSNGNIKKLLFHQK
# Method in brief: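 Antagonist-mode qHTS: compound titrations added to GRE-bla HeLa cells, then dexamethasone 2 nM final; 18 h, 37 C. CCF4 FRET fluorescence normalized to dexamethasone and DMSO; IC50 from Hill fit.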
# [4] = qHTS assay for small molecule agonists of retinoid X receptor alpha signaling (AID 588544); details: HEK293T RXRa-UAS-bla, beta-lactamase reporter, 18 h; 530 nm emission
# [5] = target: Thyroid hormone receptor beta (Homo sapiens) (UniProt P10828); assay: qHTS assay for small molecule antagonists of thyroid hormone receptor beta signaling (AID 588547; active = well fitted inhibition curve with a large enough effect in the signal ratio, with a control signal flat, not every such curve was filed as active; the % refers to the signal ratio;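 note: cells stimulated with 0.4 nM T3 agonist during compound exposure; series mostly up to about 77 µM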); details: TR-UAS-bla HEK293, beta-lactamase ratio, antagonist mode, 18 h
# Sequence of Thyroid hormone receptor beta (Homo sapiens) (P10828 whole entry, looked up): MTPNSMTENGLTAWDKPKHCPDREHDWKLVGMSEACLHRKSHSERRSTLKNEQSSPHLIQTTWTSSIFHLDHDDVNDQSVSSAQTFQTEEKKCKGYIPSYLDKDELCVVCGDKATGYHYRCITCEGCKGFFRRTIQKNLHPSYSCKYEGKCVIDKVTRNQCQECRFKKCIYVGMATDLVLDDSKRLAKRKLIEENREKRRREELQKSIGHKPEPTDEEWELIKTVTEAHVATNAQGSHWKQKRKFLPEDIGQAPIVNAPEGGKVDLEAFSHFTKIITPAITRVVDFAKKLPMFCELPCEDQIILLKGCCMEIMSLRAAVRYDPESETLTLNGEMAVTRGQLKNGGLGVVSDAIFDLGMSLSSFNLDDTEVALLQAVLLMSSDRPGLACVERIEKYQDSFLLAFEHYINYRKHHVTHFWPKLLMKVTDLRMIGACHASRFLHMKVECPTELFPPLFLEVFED
# Method in brief: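 Inhibition of T3-driven (0.4nM final) beta-lactamase reporter activity was measured over 0.59 nM to 92 uM compound after 18 h at 37 C. The cells were GripTite HEK293 TR-UAS-bla in charcoal/dextran-stripped serum, with CCF4 ratio read-out and IC50 from Hill fits.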
# [6] = qHTS assay for small molecule agonists of the antioxidant response element (ARE) signaling pathway (AID 651741; active = well fitted activation curve with a large enough effect in the signal ratio; the % refers to the signal ratio; note: potency is the fitted concentration of half-maximal effect)
# Method in brief: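 Beta-lactamase reporter under ARE control in HepG2 cells, 2,000 per well, was induced by 16 h compound treatment at 37 C. Read-out was fluorescence from LiveBLAzer B/G FRET substrate after 2 h at room temperature.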
# [7] = qHTS assay for small molecule antagonists of peroxisome proliferator-activated receptor delta signaling (AID 588535; active = well fitted inhibition curve with a large enough effect in the signal ratio, with a control signal flat, not every such curve was filed as active; the % refers to the signal ratio;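 for max response: cells co-treated with a PPAR-delta agonist as stimulator during compound exposure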); details: HEK293T PPARd-UAS-bla, beta-lactamase FRET ratio, 18 h; 460 nm channel
# Method in brief: (§1)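 Titrations were run on PPAR-delta-UAS-bla HEK293T cells in charcoal/dextran-stripped serum, incubated 18 h at 37 C. CCF4 fluorescence (460/530 nm) after 2 h RT; Hill equation yields IC50 and maximal response.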
# [8] = target: Peroxisome proliferator-activated receptor delta (Homo sapiens) (UniProt Q03181); assay: as above
# Sequence of Peroxisome proliferator-activated receptor delta (Homo sapiens) (Q03181 whole entry, looked up): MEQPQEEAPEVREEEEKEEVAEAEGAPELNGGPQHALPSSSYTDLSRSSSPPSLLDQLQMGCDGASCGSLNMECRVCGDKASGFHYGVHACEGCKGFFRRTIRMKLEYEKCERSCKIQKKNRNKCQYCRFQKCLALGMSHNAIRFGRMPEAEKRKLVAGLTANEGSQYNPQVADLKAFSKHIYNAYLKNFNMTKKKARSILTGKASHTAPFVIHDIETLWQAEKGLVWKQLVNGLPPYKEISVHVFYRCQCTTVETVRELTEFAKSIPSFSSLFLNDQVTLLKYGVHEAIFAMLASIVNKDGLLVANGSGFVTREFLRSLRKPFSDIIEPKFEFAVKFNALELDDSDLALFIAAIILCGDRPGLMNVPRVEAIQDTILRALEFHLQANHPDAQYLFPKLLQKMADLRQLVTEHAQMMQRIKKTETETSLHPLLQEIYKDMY
# Method in brief: as §1
# [9] = target: Peroxisome proliferator-activated receptor gamma (Homo sapiens) (UniProt P37231); assay: qHTS assay for small molecule antagonists of peroxisome proliferator-activated receptor gamma signaling (AID 588537; active = well fitted inhibition curve with a large enough effect in the signal ratio, with a control signal flat, not every such curve was filed as active; the % refers to the signal ratio;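 note: reporter cells co-stimulated with 50 nM rosiglitazone agonist during compound treatment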)
# Sequence of Peroxisome proliferator-activated receptor gamma (Homo sapiens) (P37231 whole entry, looked up): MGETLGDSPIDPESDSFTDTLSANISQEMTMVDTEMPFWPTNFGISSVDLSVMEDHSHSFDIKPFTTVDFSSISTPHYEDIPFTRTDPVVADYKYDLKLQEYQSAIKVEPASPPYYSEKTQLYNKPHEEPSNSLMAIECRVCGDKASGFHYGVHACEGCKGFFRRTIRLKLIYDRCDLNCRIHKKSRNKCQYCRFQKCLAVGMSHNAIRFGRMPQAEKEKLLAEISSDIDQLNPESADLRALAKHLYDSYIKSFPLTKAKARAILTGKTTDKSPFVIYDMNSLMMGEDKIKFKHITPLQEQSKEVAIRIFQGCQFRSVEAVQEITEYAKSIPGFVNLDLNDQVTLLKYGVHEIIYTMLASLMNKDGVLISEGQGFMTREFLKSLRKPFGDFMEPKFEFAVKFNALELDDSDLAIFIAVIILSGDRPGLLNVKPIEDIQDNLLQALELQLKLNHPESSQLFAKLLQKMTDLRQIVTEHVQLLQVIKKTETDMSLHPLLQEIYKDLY
# Method in brief: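 Antagonist-mode β-lactamase reporter screen run as a titration series. HEK293 PPARγ-UAS-bla cells are stimulated with rosiglitazone (50 nM final) for 16 h, then CCF4 is read at 460/530 nm. Data are scaled between DMSO and rosiglitazone and fitted to the Hill equation.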
# [10] = qHTS assay for small molecule activators of the human pregnane X receptor (PXR) signaling pathway (AID 720659; call rule not given here)
# [11] = target: Cytochrome P450 3A4 (Homo sapiens) (UniProt P08684); assay: qHTS Assay for Inhibitors and Substrates of Cytochrome P450 3A4 (AID 884; active = well fitted curve in the direction sought with a large enough effect; an effect the other way counts as inactive or inconclusive; note: potency is the fitted concentration of half-maximal effect; nearly all actives have a fitted effect of over 50% in size)
# Sequence of Cytochrome P450 3A4 (Homo sapiens) (P08684 whole entry, looked up): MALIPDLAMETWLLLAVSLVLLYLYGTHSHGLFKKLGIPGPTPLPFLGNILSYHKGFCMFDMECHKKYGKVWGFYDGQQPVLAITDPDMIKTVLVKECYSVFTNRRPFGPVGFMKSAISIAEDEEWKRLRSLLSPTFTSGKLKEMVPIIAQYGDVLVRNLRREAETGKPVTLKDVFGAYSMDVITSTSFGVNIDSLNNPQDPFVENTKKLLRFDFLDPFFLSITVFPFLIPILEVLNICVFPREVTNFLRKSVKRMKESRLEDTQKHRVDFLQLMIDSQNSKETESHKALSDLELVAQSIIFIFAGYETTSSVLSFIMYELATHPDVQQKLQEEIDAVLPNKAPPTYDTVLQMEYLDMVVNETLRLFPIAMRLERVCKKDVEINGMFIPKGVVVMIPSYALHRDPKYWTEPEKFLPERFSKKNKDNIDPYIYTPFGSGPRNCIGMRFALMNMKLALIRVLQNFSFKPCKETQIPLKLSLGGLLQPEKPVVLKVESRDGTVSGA
# Method in brief: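 Luminescent readout of luciferin produced by CYP3A4 (20 nM) dealkylation of Luciferin-PPXE, 25 uM (its KM). NADPH-driven reaction ran 60 min at RT after 10 min compound preincubation; data scaled to 57 uM ketoconazole as 100% inhibition.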
# [12] = target: Cytochrome P450 3A4 (Homo sapiens) (UniProt P08684); assay: qHTS Assay for Activators of Cytochrome P450 3A4 (AID 885; active = well fitted curve in the direction sought with a large enough effect; an effect the other way counts as inactive or inconclusive; note: nearly all actives have a fitted effect of over 65% in size)
# Method in brief: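 Activators are scored by enhanced luminescence from CYP3A4 conversion of luciferin-PPXE (25uM, equal to KM) to luciferin, after 60 min at RT with an NADPH-regenerating system.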
# [13] = target: Androgen receptor (Homo sapiens) (UniProt P10275); assay: qHTS assay for small molecule agonists of androgen receptor signaling (AID 588515; active = well fitted curve in the direction sought with a large enough effect in the signal ratio, with a control signal flat; the % refers to the signal ratio); details: AR-UAS-bla HEK293, beta-lactamase ratio, agonist 16 h; stronger effect = higher value
# Sequence of Androgen receptor (Homo sapiens) (P10275 whole entry, looked up): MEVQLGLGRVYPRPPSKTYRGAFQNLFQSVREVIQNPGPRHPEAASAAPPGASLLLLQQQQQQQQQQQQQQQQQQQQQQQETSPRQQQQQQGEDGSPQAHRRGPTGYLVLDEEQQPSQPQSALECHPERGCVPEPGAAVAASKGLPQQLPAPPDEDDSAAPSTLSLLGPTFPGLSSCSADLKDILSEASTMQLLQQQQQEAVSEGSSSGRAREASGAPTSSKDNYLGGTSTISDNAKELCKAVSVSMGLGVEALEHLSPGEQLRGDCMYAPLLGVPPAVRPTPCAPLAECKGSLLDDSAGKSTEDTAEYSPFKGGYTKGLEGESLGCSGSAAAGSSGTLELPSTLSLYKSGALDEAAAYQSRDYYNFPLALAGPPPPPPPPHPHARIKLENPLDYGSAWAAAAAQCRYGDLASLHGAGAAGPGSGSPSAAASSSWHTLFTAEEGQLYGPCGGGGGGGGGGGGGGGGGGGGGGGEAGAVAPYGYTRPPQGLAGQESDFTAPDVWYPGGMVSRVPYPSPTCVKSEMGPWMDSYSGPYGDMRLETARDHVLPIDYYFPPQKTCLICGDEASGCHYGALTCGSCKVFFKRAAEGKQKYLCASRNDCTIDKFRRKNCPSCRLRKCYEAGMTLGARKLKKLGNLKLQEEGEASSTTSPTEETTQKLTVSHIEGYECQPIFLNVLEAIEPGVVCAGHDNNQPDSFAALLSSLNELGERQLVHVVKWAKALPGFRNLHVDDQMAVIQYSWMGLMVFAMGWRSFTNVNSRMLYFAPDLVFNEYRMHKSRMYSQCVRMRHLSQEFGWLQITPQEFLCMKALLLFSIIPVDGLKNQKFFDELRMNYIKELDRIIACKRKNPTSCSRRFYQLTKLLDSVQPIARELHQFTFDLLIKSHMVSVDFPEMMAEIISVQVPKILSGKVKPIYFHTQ
# Method in brief: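 Stimulation of an AR-responsive β-lactamase reporter in GripTite HEK293 cells was measured after 16 h compound exposure at 37 °C, via CCF4 fluorescence after 2 h RT. EC50 from Hill fits, normalized to R1881 at 30 nM.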
# [14] = target: Androgen receptor (Homo sapiens) (UniProt P10275); assay: qHTS assay for small molecule antagonists of androgen receptor signaling (AID 588516; active = well fitted curve in the direction sought with a large enough effect in the signal ratio, with a control signal flat, not every such curve was filed as active; the % refers to the signal ratio)
# Method in brief: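 HEK293 AR-UAS-bla cells, 10% dialyzed FBS medium; cpd titration + R1881 10 nM final, 16 h 37 C; CCF4 2 h RT; FRET ratio; IC50/efficacy via Hill fit.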
smiles,measurement,setting,value
Clc1ccc([C@@]2(Cn3cncn3)C[C@H](Br)CO2)c(Cl)c1,Potency,[1],inactive
same,activation,[2],-2.3% (inactive)
same,Potency,[3],inactive
same,max response,[4],-2.9%
same,activity change % (negative = inhibition),[5],2.29% (inactive)
same,Potency,[6],inactive
CCOC(=O)Nc1cccc(OC(=O)Nc2ccccc2)c1,Potency,[3],inactive
same,max response,[7],9.77%
same,Potency,[8],inactive
same,Potency,[9],inactive
same,max response,[4],2.58%
same,activity change % (negative = inhibition),[5],5.59% (inactive)
same,Potency,[6],24.3 µM (active)
CNC(=O)Oc1cc(C)cc(C(C)C)c1,max response,[7],-13.9%
same,Potency,[8],inactive
same,Potency,[9],inactive
same,max response,[4],-15.4%
same,activity change % (negative = inhibition),[5],4.48% (inactive)
same,outcome,[10],inactive
Cc1cc(Cl)ccc1OC(C)C(=O)O (stereo not drawn),max response,[7],36.3%
same,Potency,[8],inactive
same,Potency,[9],inactive
same,max response,[4],-5.5%
same,activity change % (negative = inhibition),[5],-3.04% (inactive)
same,Potency,[6],inactive
same,outcome,[10],inactive
CSC(=O)c1c(C(F)F)nc(C(F)(F)F)c(C(=O)SC)c1CC(C)C,max response,[7],97.5%
same,Potency,[8],inactive
same,Potency,[9],inactive
same,activity change % (negative = inhibition),[5],-31.5% (inactive)
CCOS(=O)(=O)OCC,max response,[7],-21.4%
same,Potency,[8],inactive
same,Potency,[9],inactive
same,max response,[4],-16.7%
same,Potency,[6],inactive
same,outcome,[10],inactive
CCOP(=S)(OCC)Oc1ccc(S(C)=O)cc1 (stereo not drawn),max response,[7],-64.2%
same,Potency,[8],inactive
same,Potency,[9],inactive
same,max response,[4],-0.202%
same,activity change % (negative = inhibition),[5],-4.14% (inactive)
CCCN(CC)CC1COC2(CCC(C(C)(C)C)CC2)O1 (stereo not drawn),Potency,[3],inactive
same,max response,[7],36.1%
same,Potency,[8],inactive
same,Potency,[6],inactive
same,outcome,[10],inactive
CCc1ccc(C(=O)NN(C(=O)c2cc(C)cc(C)c2)C(C)(C)C)cc1,Potency,[11],3.98 µM (active)
same,Potency,[12],inactive
same,Potency,[3],inactive
same,max response,[4],1.33%
same,activity change % (negative = inhibition),[5],18% (inactive)
O=C(NC(=O)c1c(F)cccc1F)Nc1ccc(OC(F)(F)C(F)OC(F)(F)F)c(Cl)c1 (stereo not drawn),Potency,[3],inactive
same,max response,[7],59.9%
same,Potency,[8],inactive
same,max response,[4],-12.6%
same,activity change % (negative = inhibition),[5],12.3% (inactive)
same,outcome,[10],inactive
Cc1cc(C)nc(NC(=O)NS(=O)(=O)c2ccccc2C(=O)OC2COC2)n1,activation,[13],-3.69% (inactive)
same,Potency,[14],inactive
same,Potency,[1],inactive
same,activation,[2],1.23% (inactive)
same,max response,[7],2.3%
same,Potency,[8],inactive
same,Potency,[9],inactive
same,max response,[4],-3.21%
same,outcome,[10],inactive
Cn1cc(-c2ccccc2)c(=O)c(-c2cccc(C(F)(F)F)c2)c1,Potency,[3],inactive
same,max response,[7],16.9%
same,Potency,[8],inactive
same,Potency,[9],inactive
same,activity change % (negative = inhibition),[5],1.65% (inactive)
CCNP(=S)(OC)O/C(C)=C/C(=O)OC(C)C (stereo not drawn),Potency,[9],inactive
same,max response,[4],-7.51%
O=P(OCC(Br)CBr)(OCC(Br)CBr)OCC(Br)CBr (stereo not drawn),activation,[13],-12.7% (inactive)
same,activation,[2],0.554% (inactive)
same,max response,[7],-17.7%
same,Potency,[8],inactive
same,activity change % (negative = inhibition),[5],-25.3% (inactive)
same,Potency,[6],15.4 µM (active)
O=C(O)c1nc(Cl)ccc1Cl,Potency,[3],inactive
same,max response,[4],15.6% and -18.9%
same,activity change % (negative = inhibition),[5],-7.12% (inactive)
same,outcome,[10],inactive
CNC(=O)/C=C(\C)OP(=O)(OC)OC,Potency,[1],inactive
same,activation,[2],6.76% (inactive)
same,max response,[7],32.8%
same,Potency,[8],inactive
same,Potency,[9],inactive
same,max response,[4],-13.8%
same,activity change % (negative = inhibition),[5],-12.7% (inactive)
same,Potency,[6],inactive
CCCN(CCC)c1c([N+](=O)[O-])cc(C(F)(F)F)c(N)c1[N+](=O)[O-],activation,[2],9.33% (inactive)
CCNc1nc(Cl)nc(NC(C)(C)C)n1,activation,[13],-15.6% (inactive)
same,Potency,[14],inactive
same,Potency,[1],inactive
same,activation,[2],0.616% (inactive)
same,Potency,[3],inactive
same,max response,[7],33.2%
same,Potency,[8],inactive
same,Potency,[9],inactive
same,Potency,[6],inactive
COP(=S)(OC)Oc1c(Cl)cc(C)cc1Cl,max response,[7],-4.3%
same,Potency,[8],inactive
same,Potency,[9],inactive
same,max response,[4],0.267%
same,activity change % (negative = inhibition),[5],7.32% (inactive)
CC1=C(C(=O)Nc2ccccc2)SCCO1,activation,[13],-8.15% (inactive)
same,Potency,[14],inactive
same,Potency,[1],inactive
same,activation,[2],-5.36% (inactive)
same,Potency,[3],inactive
same,Potency,[9],inactive
same,activity change % (negative = inhibition),[5],3.71% (inactive)
same,Potency,[6],inactive
[Ga]#[As],activation,[13],2.63% (inactive)
same,Potency,[14],inactive
same,Potency,[1],inactive
same,max response,[7],33%
same,Potency,[8],inactive
same,Potency,[9],inactive
same,max response,[4],-5.43%
same,outcome,[10],inactive
O=[N+]([O-])Nc1nccn1Cc1ccc(Cl)nc1,activation,[13],20.9% (inactive)
same,Potency,[14],inactive
same,Potency,[1],inactive
same,max response,[7],19.2%
same,Potency,[8],inactive
same,Potency,[9],inactive
same,max response,[4],-15.2%
same,activity change % (negative = inhibition),[5],-3.59% (inactive)
same,outcome,[10],inactive
CCSCCSP(=O)(OC)OC,activation,[13],-9.34% (inactive)
same,Potency,[14],inactive
same,Potency,[1],inactive
same,Potency,[3],inactive
same,max response,[7],-10.5%
same,Potency,[8],inactive
same,max response,[4],1.71%
same,activity change % (negative = inhibition),[5],4.21% (inactive)
same,Potency,[6],54.5 µM (active)
same,outcome,[10],inactive
C=C1CC[C@H](O)C/C1=C/C=C1\CCC[C@]2(C)[C@@H]([C@H](C)CCCC(C)C)CC[C@@H]12,Potency,[6],23.7 µM (active)
COc1cc(OC)nc(NC(=O)NS(=O)(=O)c2ncccc2C(F)(F)F)n1,activation,[13],3.3% (inactive)
same,Potency,[14],inactive
same,Potency,[1],inactive
same,activation,[2],-0.618% (inactive)
same,Potency,[3],inactive
same,max response,[7],-12.7%
same,Potency,[8],inactive
same,Potency,[9],inactive
same,max response,[4],-4.69%
same,outcome,[10],inactive
Clc1ccc([C@@]2(Cn3cncn3)C[C@@H](Br)CO2)c(Cl)c1,Potency,[1],inactive
same,activation,[2],3.84% (inactive)
same,max response,[7],-0.908%
same,Potency,[8],inactive
same,activity change % (negative = inhibition),[5],11.5% (inactive)
O=C(Nc1ccccc1)Nc1ccnc(Cl)c1,activation,[13],10.1% (inactive)
same,Potency,[14],inactive
same,Potency,[1],inactive
same,activation,[2],-3.44% (inactive)
CCOP(=O)(NC(C)C)Oc1ccc(S(C)(=O)=O)c(C)c1 (stereo not drawn),activation,[13],6.06% (inactive)
same,Potency,[14],inactive
same,Potency,[1],inactive
same,activation,[2],-2.2% (inactive)
same,Potency,[9],inactive
same,activity change % (negative = inhibition),[5],9.01% (inactive)
same,Potency,[6],inactive
